Assay results as given in PubChem BioAssay.
Calls of active or inactive are those of the source. No rule for the calls is given here.

experiment: Brca1-Bard1 BiLC signal decrease – luminescence, single concentration, counter-screen for Mdm2/MdmX interaction inhibitor project, confirmation (AID 504668); details: Brca1/Bard1 bimolecular luciferase complementation counterscreen, at 8 µM, hits give high values

| Compound | inhibition |
| --- | --- |
| O=C1[C@H]2[C@@H](c3ccc(F)cc3)N3C(=O)N(c4ccc(Br)cc4)C(=O)[C@@]3(Cc3ccccc3)[C@H]2C(=O)N1C1CCCCC1 | 26.6% (active) |
| O=C(Nc1ccc(Cl)cc1)Nc1ccc(Cl)c(Cl)c1 | 26.8% (active) |
| Cn1ccc2cc(-c3ccc4ncnc(NCc5cccs5)c4c3)ccc21 | 25% (active) |
| C=CCn1c(SCC(=O)Nc2ccc(F)cc2F)nc2c([nH]c3ccccc32)c1=O | 26.8% (active) |
| O=C(CCCN1C(=O)/C(=C/c2ccccc2)SC1=S)Nc1ccccc1O | 29.9% (active) |
| O=c1c2cc(Br)ccc2nc(-c2cccc(C(F)(F)F)c2)n1O | 29.9% (active) |
| Cc1cc(C)n(-c2ccc3cccc(NS(C)(=O)=O)c3n2)n1 | 32.1% (active) |
| Nc1cccc2nc3ccccc3cc12 | 32.2% (active) |
| CCCCCCCCCCOC(=O)Cn1c(COc2cccc(C)c2)[n+](C)c2ccccc21 | 24.9% (active) |
| Cc1cccn2c(=O)c3cc(C(=O)NCCN4CCOCC4)c(=N)n(Cc4ccc(F)cc4)c3nc12 | 34.8% (active) |
| CCN(CC)S(=O)(=O)c1cc(OC)ccc1N=Nc1ccc(O)c2ncccc12 | 35.8% (active) |
| COc1ccc(-c2cc(C(=O)N/N=C/c3sccc3C)c3ccccc3n2)c(OC)c1 | 31.4% (active) |
| Cc1ccc2nc(-c3ccccn3)c(Nc3ccccc3C)n2c1 | 35.8% (active) |
| Cc1nn2c(NCc3ccccn3)cc(C(C)C)nc2c1-c1ccccc1 | 28.7% (active) |
| Cn1c(/C=C/c2ccc(Br)cc2)c([N+](=O)[O-])c(=O)n(C)c1=O | 23.9% (active) |
